For 73 molecules, INHIBITION results are on record in ChEMBL document CHEMBL4513216, “Probing the Open Global Health Chemical Diversity Library for Multistage-Active Starting Points for Next-Generation Antimalarials” (ACS Infect Dis, 2020).

Among all 69,000 compounds or so, about 8,600 (12%) showed an effect of 50% or more. The sample holds strong results, similar compounds and a random draw of the others, so the mix is not that of the screen.

The subject of this experiment is Plasmodium berghei. Description: Screen against P. berghei liver stage (PbLuc), transformed with Luciferase, at 10uM. It is filed as functional, HepG2. Conditions: tested at 10 uM.
Regarding `CCc1nc(N2CCCC(CCCOC)C2)c2cnn(C)c2n1` (stereo not drawn), the INHIBITION is on record as 49.4%.

`CN(C)Cc1ccc(N2CCN(CCOCC(F)(F)F)CC2)nc1`: the INHIBITION is on record as 33.4%.

As to `CN1CCCN(C(=O)c2nc3sccn3c2-c2ncc[nH]2)CC1`, the INHIBITION is -16%.

As for `CCC(=O)N1CCC2(CCN(Cc3cccc(F)c3)CC2)CC1`, the INHIBITION was found to be -6.97%.

In the case of `Cc1cc(C(=O)N[C@H]2COC[C@@H]2N2CCOCC2)c2ccc(F)cc2n1`, the INHIBITION is 55.4%.

As for `Cc1cccc(N2CCCC3(C2)CN(c2nncs2)CCO3)c1` (stereo not drawn), the INHIBITION turned out to be 38.5%.

Consider `CCOC(=O)Cn1c(=O)nc(N)c2c(-c3ccc(OC)cc3)csc21`, for which the INHIBITION is 18.3%.

For the molecule `COc1ccc(-c2nc(CN3CCc4cncnc4C3)no2)cc1`, the INHIBITION is 5.72%.

As to `COc1ccc2c(c1)C(=O)NC1(CC2)CCN(Cc2ccccn2)C1` (stereo not drawn), the INHIBITION came out at 17.9%.

Regarding `O=C(c1ccncc1)N1CCCC1c1cccc(Br)c1` (stereo not drawn), the INHIBITION was 15.1%.

For the molecule `Cn1cnc2c1C(COCc1ccccc1)N(Cc1cccnc1)CC2` (stereo not drawn), the INHIBITION came to 8.85%.

Consider `CC(=O)N1[C@H](CN(C)C)C[C@@H]2CN(c3ncc(F)cn3)CC[C@@H]21`, for which the INHIBITION came to -0.804%.

For the molecule `CCC(O)Cn1cc(C2=CCN(Cc3cc(O)nc(C)n3)CC2)cn1` (stereo not drawn), the INHIBITION stood at 52%.

`Cc1cc(C)n(CC2CCCN2Cc2nc(N)c3ccccc3n2)n1` (stereo not drawn): the INHIBITION is given as 37.9%.

On to `CCNC(=O)c1nnc2ccc(N3CCOCC3)cc2n1`, for which the INHIBITION was 30%.

In the case of `CN1CCOCC2(CCCN(C(=O)c3ccc(-n4cccc4)cc3)C2)C1` (stereo not drawn), the INHIBITION turned out to be 50.9%.

For the molecule `COc1ccc(CC(=O)Nc2cccnc2N2CCCC2)cc1OC`, the INHIBITION was found to be 4.71%.

Regarding `Cc1cnn(-c2cccc(N3CCN(c4cc(C)nc(C)n4)CC3)n2)c1`, the INHIBITION stood at 85.5%.

As for `Cc1ccc(OCC(C)NS(C)(=O)=O)cc1C` (stereo not drawn), the INHIBITION was found to be 15.7%.

In the case of `CCc1nc(CNCC2CCCN2c2cccnn2)cs1` (stereo not drawn), the INHIBITION is 5.8%.

Take `COc1ncc(C2(O)CCN(Cc3cccc(F)c3F)CC2)c(OC)n1`: the INHIBITION was 44.1%.

Take `COc1ccc(Oc2ncccc2F)cc1CN1CCCC1`: the INHIBITION stood at 74.8%.

In the case of `CC(C)c1cc(O)nc(C2CCCN2C(=O)C(C)(C)C)n1` (stereo not drawn), the INHIBITION was 23.2%.

Consider `COCCn1ccc2ccc(C(=O)O)cc21`, for which the INHIBITION came to -19.6%.

Regarding `CCc1ncc(C(=O)NCCNc2ncnc3sccc23)s1`, the INHIBITION was 96%.

Regarding `c1ccc(-c2nccc(CNC3CCc4ncnn4C3)n2)cc1` (stereo not drawn), the INHIBITION was 36.1%.

`CCCN(CCC)C(=O)Cn1c(SC)nc2ccsc2c1=O`: the INHIBITION is reported as 39.1%.

As to `CSc1ccccc1CN1CCn2nc(CNC(C)=O)cc2C1`, the INHIBITION turned out to be 55.4%.

For the molecule `Cc1ccc(S(=O)(=O)N2C[C@@H]3C[C@@H](NC(=O)C(C)(C)C)[C@@H]3C2)cc1`, the INHIBITION is 44.9%.

Regarding `CCCN1CCC(Cc2nc(CN3CCN(C)CC3)no2)CC1`, the INHIBITION was 54.4%.

As to `CCOC[C@]12COC[C@H]1CN(Cc1cccc(OC)c1)C2`, the INHIBITION was 56.7%.

`COc1cccc(COCC(=O)N2CCCC(n3cncn3)C2)c1` (stereo not drawn): the INHIBITION is reported as -24.2%.

`CN1CC(C(=O)NCCc2ccc(Br)cc2F)CC1=O` (stereo not drawn): the INHIBITION is listed as -57%.

For the molecule `CC(C)N(C)Cc1cc(=O)n2c(n1)CN(C(=O)c1cnccn1)CCC2`, the INHIBITION was determined as 33.5%.

In the case of `Cc1ccc(CN2CC(O)CN(C(=O)OCC(C)C)CC2=O)cc1` (stereo not drawn), the INHIBITION was found to be 18.4%.

On to `c1ccc(NCc2cnc3n2CCN(CC2CCOC2)CC3)nc1` (stereo not drawn), for which the INHIBITION came out at 27.6%.

`COc1ccccc1OCC(=O)NS(=O)(=O)c1ccc(Cl)s1`: the INHIBITION is 31.3%.

For `COc1cc(CNCc2ccnc(N3CCOCC3)c2)cc(Cl)c1OC`, the INHIBITION amounted to 40.3%.

`O=c1cnc2ccccc2n1CCCn1cccn1`: the INHIBITION is 44.5%.

As to `CCC1COCCN1C(=O)NCc1nccn1Cc1ccccc1` (stereo not drawn), the INHIBITION was 40.7%.

As to `Cc1ccc(NCc2cn3c(n2)CN(Cc2ccoc2)CC3)nn1`, the INHIBITION stood at 26.5%.

In the case of `COc1cccc(N2CC3(CCN(C(=O)NC(C)C)C3)CC2=O)c1` (stereo not drawn), the INHIBITION is on record as -11.2%.

Turning to `CN(Cc1ccncn1)c1nccc(CCC(F)(F)F)n1`, the INHIBITION stood at 59.3%.

As for `CN(C)C(=O)C1CSCN1C(=O)CCc1ccco1` (stereo not drawn), the INHIBITION is on record as -75%.

Regarding `Cc1ccc(C(=O)N2Cc3c(CN4CCCCC4)nn(C)c3C2)o1`, the INHIBITION is 28.4%.

With `COC(=O)c1ccc(-c2cc(C(F)(F)F)cc(N(C)C)n2)cc1`, the INHIBITION amounted to 23.6%.

With `CN(C)Cc1nc(C(C)(C)NC(=O)c2ccnn2C)no1`, the INHIBITION is recorded as 57.6%.

As for `O=c1[nH]c(N2CCCCC2)nc2c1CCN(Cc1cccnc1)C2`, the INHIBITION was 8.72%.

`Cn1cc(I)c(C(=O)NC2CCCC2)n1`: the INHIBITION amounted to -13.2%.

On to `CCCN1CCN(C(=O)Nc2ccccc2Cl)[C@H]2CS(=O)(=O)C[C@H]21`, for which the INHIBITION stood at -32.9%.

In the case of `Cc1ncnc2c1CCN(Cc1ccccn1)CC2`, the INHIBITION is on record as -64.8%.

`O=C(NC1(c2nccs2)CCCC1)c1cc(C2CC2)on1`: the INHIBITION is 36.5%.

`Cc1cn2nc(N3CCN(Cc4nc(C(C)C)no4)CC3)sc2n1`: the INHIBITION is listed as 42%.

Turning to `COc1ncc(CN2CCOC(C)(C(=O)N3CCOCC3)C2)cn1` (stereo not drawn), the INHIBITION is reported as 41.2%.

`CN(CCn1ccc2ccccc21)C(=O)Cc1n[nH]c(=O)[nH]1`: the INHIBITION is given as 5.38%.

For the molecule `CC(c1ccc2c(c1)OCO2)n1cc2nc(N(C)C)[nH]cc-2c1=O` (stereo not drawn), the INHIBITION was determined as 39.3%.

On to `CCc1ncc2c(n1)CN(CC(=O)Nc1cc(C)on1)CC2`, for which the INHIBITION is -7.31%.

`N#Cc1cccnc1NCc1cccnc1N1CCC(C(N)=O)CC1`: the INHIBITION is listed as -0.182%.

`CN(Cc1ccccc1)C1(C(=O)O)Cc2ccccc2C1`: the INHIBITION was 26.1%.

On to `O=C1CCCCN1CCCNCc1cnc(C2CCC2)s1`, for which the INHIBITION is 3.87%.

As for `CCn1ncc2c1C(COC)CN(Cc1ccc(F)cc1)C2` (stereo not drawn), the INHIBITION is -2.35%.

Consider `COc1ccc(-c2cc(C3=NC(=CN4CCN(C)CC4)NO3)[nH]n2)cc1`, for which the INHIBITION is on record as 40.7%.

Take `N#Cc1ccc2c(c1)CN(C(=O)c1nc[nH]n1)C2c1cnco1` (stereo not drawn): the INHIBITION worked out at 64.5%.

For the molecule `Cc1nc(NC(=O)C(C)N(C)Cc2cccc(C#N)c2)sc1C` (stereo not drawn), the INHIBITION is listed as -24.7%.

In the case of `NCC1Cc2cc(-c3cncc(C(=O)N4CCCCC4)n3)cc(F)c2O1` (stereo not drawn), the INHIBITION was 18.3%.

As for `COc1ccc(-c2c(C)nn3c(=N)c(C#N)n[nH]c23)cc1`, the INHIBITION is 3.19%.

On to `COc1c(C(=O)NCC(C)C)nnn1Cc1ccccc1`, for which the INHIBITION came out at 53.2%.

With `CCC(C)(NCC(=O)NC(C)C)c1nc(C)cs1` (stereo not drawn), the INHIBITION was 76.7%.

For the molecule `Cc1nnc2ccc(N3CCN(Cc4nccn4C)CC3)nn12`, the INHIBITION was 43.4%.

For the molecule `CNC(=O)CCN(C)c1nc(-c2ccncc2)nc2c1CCNC2`, the INHIBITION turned out to be 35.8%.

As for `c1csc(-c2nc(CN3CCCC3Cn3cccn3)co2)c1` (stereo not drawn), the INHIBITION is listed as 17.5%.

Consider `COC(=O)CN(C(=O)c1ccc(Cl)cn1)c1cccc(F)c1`, for which the INHIBITION was 33.1%.

As to `COc1cccc2cc(CNCc3ccc(N4CCCC4)nc3)oc12`, the INHIBITION is 21.6%.
